This passage reports outcome and Potency results from PubChem BioAssay (Tox21).

Results filed as inconclusive are left out. The source made the active and inactive calls. Unless noted, calls follow the shape of the dose curve; as a rule, active = well fitted curve in the direction sought with a large enough effect in the repeat runs; inconclusive = weak or mixed curves; inactive = no such curve, though single readings can be large; an effect the other way counts as inactive or inconclusive.

A short description of assay [1]: qHTS assay to identify small molecule antagonists of the androgen receptor (AR) signaling pathway using the MDA cell line in the presence of 0.5 nM R1881 - cell viability counter screen (AID 1259242). Also: nearly all actives have a fitted effect of over 45% in size. In short, it runs like this: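 qHTS format. MDA-kb2 (MMTV-luc, AR/GR responsive) + cpd + 0.5 nM R1881 final, 16 hr 37C/0% CO2 → CellTiter-Fluor 30 min → fluorescence intensity.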

The target in assay [2] is Estrogen receptor (Homo sapiens) (UniProt P03372). As to the kind of experiment: qHTS assay to identify small molecule antagonists of the estrogen receptor alpha (ER-alpha) signaling pathway using the BG1 cell line in the presence of 0.1 nM 17-beta-estradiol (AID 1259244). Also: nearly all actives have a fitted effect of over 50% in size. In short, it runs like this: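 Reporter is a stably transfected luciferase under four estrogen responsive elements in VM7Luc4E2 cells expressing native full-length ER-alpha; inhibition of 0.1 nM (final) 17beta-estradiol-driven signal over 22 h is read by luminescence.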
Estrogen receptor (Homo sapiens), sequence (P03372 whole entry, looked up): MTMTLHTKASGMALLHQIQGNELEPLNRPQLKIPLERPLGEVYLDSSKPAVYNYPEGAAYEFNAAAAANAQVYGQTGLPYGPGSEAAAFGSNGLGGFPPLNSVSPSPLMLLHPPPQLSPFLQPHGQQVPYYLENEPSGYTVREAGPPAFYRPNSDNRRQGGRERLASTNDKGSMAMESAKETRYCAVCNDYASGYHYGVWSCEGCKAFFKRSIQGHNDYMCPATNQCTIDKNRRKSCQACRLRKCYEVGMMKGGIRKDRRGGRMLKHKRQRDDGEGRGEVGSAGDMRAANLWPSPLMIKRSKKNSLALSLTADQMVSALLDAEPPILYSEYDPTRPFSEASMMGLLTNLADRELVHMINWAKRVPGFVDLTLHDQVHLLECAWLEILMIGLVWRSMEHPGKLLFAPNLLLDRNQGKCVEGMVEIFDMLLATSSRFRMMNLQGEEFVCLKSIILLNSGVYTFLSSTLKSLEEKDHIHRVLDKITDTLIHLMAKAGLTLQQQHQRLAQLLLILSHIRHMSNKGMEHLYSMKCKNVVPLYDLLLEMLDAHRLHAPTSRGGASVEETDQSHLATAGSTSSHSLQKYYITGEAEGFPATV

Assay [3] is described as follows: qHTS assay to identify small molecule HDAC inhibitors (AID 1259364). Also: potency is read from the fitted curve at half-maximal effect.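 Also: wild-type HCT-116 cells with endogenous class I/II HDAC activity; nearly all actives have a fitted effect of over 45% in size.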 In short, it runs like this:
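Quantitative high-throughput format: overnight-seeded HCT-116 cells got compounds for 2 hr at 37C; HDAC-Glo I/II reagent added, 30 min RT, luminescence measured.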

Assay [4] can be described thus: qHTS assay to identify small molecule HDAC inhibitors - cell viability counter screen (AID 1259365). Also: series mostly up to about 92 µM; nearly all actives have a fitted effect of over 50% in size. The method, boiled down:
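Wild-type HCT-116 cells, 1,500/well, cultured overnight, then compound-treated 2 h at 37 C. Viability measured as ATP luminescence with CellTiter-Glo after 30 min at room temperature.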

A short description of assay [5]: qHTS assay to identify small molecule antagonists of the sonic hedgehog signaling (Shh) pathway - cell viability counter screen (AID 1259367). Also: nearly all actives have a fitted effect of over 55% in size. In short, it runs like this:
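Fluorescence read-out (CellTiter-Fluor, 1 hr at 37C) taken after 23 hr compound treatment of 3T3 Gli1-Luc cells stimulated with conditioned medium. Cells were seeded at 2,000 per well and pre-incubated 4 hr.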

A short description of assay [6]: qHTS assay to identify small molecule agonists of the sonic hedgehog signaling (Shh) pathway (AID 1259368; calls by dose curve;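 also: NIH/3T3-derived 3T3Gli1-Luc cells carrying a stable Gli1-driven firefly luciferase reporter; series mostly up to about 92 µM; nearly all actives have a fitted effect of over 15% in size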). The method, boiled down: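 Quantitative high-throughput format using a Gli1-driven firefly luciferase reporter line derived from NIH/3T3 cells. After a 24 hr compound treatment at 37 C and 5% CO2, luminescence reported Gli1 response element activity.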
Assay [7] in a line: qHTS assay to identify small molecule antagonists of the sonic hedgehog signaling (Shh) pathway (AID 1259369; calls by dose curve; also: nearly all actives have a fitted effect of over 45% in size; also: potency is read from the fitted curve at half-maximal effect). In short, it runs like this:
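Stable Gli1-Luc reporter NIH/3T3 clone; quantitative HTS in stimulated mode with conditioned medium. Luminescence measured after 24hr compound treatment at 37 C.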

For assay [8], the target named is Estrogen receptor beta (Homo sapiens) (UniProt Q92731). The assay can be described thus: qHTS assay to identify small molecule agonists of the estrogen receptor beta (ER-beta) signaling pathway (AID 1259377; active = well fitted activation curve with a large enough effect in the signal ratio in the repeat runs, not every such curve was filed as active; the % refers to the signal ratio). The method, boiled down:
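ER-beta-UAS-bla HEK293T cells in medium with 2% charcoal-stripped FBS were exposed to compounds for 16 h at 37C. Beta-lactamase reporter activity was read as fluorescence after 2 h with LiveBLAzer B/G FRET substrate at room temperature.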

For assay [9] the target is unchanged. The assay can be described thus: qHTS assay to identify small molecule antagonists of the estrogen receptor beta (ER-beta) signaling pathway (AID 1259378; active = well fitted inhibition curve with a large enough effect in the signal ratio in the repeat runs, not every such curve was filed as active; the % refers to the signal ratio). In short, it runs like this: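 ER-beta-UAS-bla HEK293T cells in 2% charcoal-stripped FBS medium treated with compound plus 1nM final 17-beta-estradiol for 16 hr at 37C. Beta-lactamase reporter read by FRET substrate fluorescence after 2 hours at room temperature.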

Assay [10] is described as follows: qHTS assay to identify small molecule agonists of the androgen receptor (AR) signaling pathway in the presence of an antagonist - cell viability counter screen (AID 1259379).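 Also: MDA-kb2 human breast cancer cells carrying an MMTV luciferase reporter; series mostly up to about 92 µM; nearly all actives have a fitted effect of over 25% in size.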 In short, it runs like this: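 Nilutamide-containing (3.0uM final) MDA-kb2 cultures, 3,000 cells/well, were treated with compounds across 15 concentrations. After 16 hr at 37C with no CO2, cell viability was determined by CellTiter-Fluor fluorescence in the luciferase assay wells.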

A short description of assay [11]: qHTS assay to identify small molecule agonists of the estrogen receptor beta (ER-beta) signaling pathway - cell viability counter screen (AID 1259380). Also: nearly all actives have a fitted effect of over 30% in size. Also: potency is read from the fitted curve at half-maximal effect. In short, it runs like this:
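Steps: plate ER-beta-UAS-bla HEK293T cells, rest 6 hr; add compounds in DMSO; incubate 16 hr at 37C, 5% CO2; add FRET substrate 2 hr; add CellTiter-Glo, wait 30 min at room temperature; read luminescence.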

Assay [12] in a line: qHTS assay to identify small molecule antagonists of the estrogen receptor beta (ER-beta) signaling pathway - cell viability counter screen (AID 1259382). Also: series mostly up to about 92 µM; nearly all actives have a fitted effect of over 55% in size. In short, it runs like this:
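Viability is scored by CellTiter-Glo luminescence (30 min, room temperature) in ER-beta-UAS-bla HEK293T wells already read for reporter fluorescence. Compound exposure lasts 16 hr at 37C alongside 1nM 17-beta-estradiol in charcoal-stripped serum medium.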

Assay [13] concerns the target Estrogen receptor (Homo sapiens) (UniProt P03372). The assay can be described thus: qHTS assay to identify small molecule agonists of the estrogen receptor alpha (ER-alpha) signaling pathway in the presence of an antagonist (AID 1259383; calls by dose curve; also: top concentration of the series differs between compounds; nearly all actives have a fitted effect of over 15% in size). The method, boiled down:
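Readout was ERE-driven luciferase luminescence in VM7Luc4E2 cells, which express full-length ER-alpha endogenously. Compounds were tested at 15 concentrations for 22hr alongside 10.0nM ICI-182,780 (final concentration).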

In assay [14] the target is Thyrotropin receptor (Homo sapiens) (UniProt P16473). As to the kind of experiment: qHTS assay to identify small molecule antagonists of the thyroid stimulating hormone receptor (TSHR) signaling pathway (AID 1259385; calls by dose curve; also: nearly all actives have a fitted effect of over 20% in size). In short, it runs like this:
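TSHR-HEK293 cells (800/well) plated 18 h, then compounds with Ro20-1724 and TSH at 1.5 ng/mL final, 30 min at room temperature. cAMP quantified by HTRF (cAMP-d2/anti-cAMP-cryptate, 1 h); 15 concentrations in triplicate.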

The nature of assay [15]: qHTS assay to identify small molecule agonists of the estrogen receptor alpha (ER-alpha) signaling pathway in the presence of an antagonist - cell viability counter screen (AID 1259386).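 Also: series mostly up to about 92 µM; cells exposed to compounds for 22 h at 37 °C before the viability read; nearly all actives have a fitted effect of over 30% in size.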 The method, boiled down:
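In this counter screen, compound effects on VM7Luc4E2 viability were tested in the presence of the antagonist ICI-182,780 at 10.0nM final. Compounds were dosed at 15 concentrations, exposure lasted 22hr, and the CellTiter-Fluor signal was read.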

Assay [16] can be described thus: qHTS assay to identify small molecule agonists of the sonic hedgehog signaling (Shh) pathway - cell viability counter screen (AID 1259366). Also: nearly all actives have a fitted effect of over 50% in size. In short, it runs like this: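 NIH/3T3-derived Gli1-Luc reporter cells, 2,000 per well, received compound after 4 h and were treated about 23 h at 37C. Viability measured in the same wells by CellTiter-Fluor fluorescence after 1 h.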

In assay [17] the target is Androgen receptor (Homo sapiens) (UniProt P10275). The assay can be described thus: qHTS assay to identify small molecule agonists of the androgen receptor (AR) signaling pathway in the presence of an antagonist (AID 1259381; calls by dose curve; also: nearly all actives have a fitted effect of over 15% in size). The method, boiled down: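 Reporter-gene luminescence from MDA-kb2 cells exposed 16hr at 37C (0% CO2) to 15-point compound titrations with 3.0uM final nilutamide as AR antagonist.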
Androgen receptor (Homo sapiens), sequence (P10275 whole entry, looked up): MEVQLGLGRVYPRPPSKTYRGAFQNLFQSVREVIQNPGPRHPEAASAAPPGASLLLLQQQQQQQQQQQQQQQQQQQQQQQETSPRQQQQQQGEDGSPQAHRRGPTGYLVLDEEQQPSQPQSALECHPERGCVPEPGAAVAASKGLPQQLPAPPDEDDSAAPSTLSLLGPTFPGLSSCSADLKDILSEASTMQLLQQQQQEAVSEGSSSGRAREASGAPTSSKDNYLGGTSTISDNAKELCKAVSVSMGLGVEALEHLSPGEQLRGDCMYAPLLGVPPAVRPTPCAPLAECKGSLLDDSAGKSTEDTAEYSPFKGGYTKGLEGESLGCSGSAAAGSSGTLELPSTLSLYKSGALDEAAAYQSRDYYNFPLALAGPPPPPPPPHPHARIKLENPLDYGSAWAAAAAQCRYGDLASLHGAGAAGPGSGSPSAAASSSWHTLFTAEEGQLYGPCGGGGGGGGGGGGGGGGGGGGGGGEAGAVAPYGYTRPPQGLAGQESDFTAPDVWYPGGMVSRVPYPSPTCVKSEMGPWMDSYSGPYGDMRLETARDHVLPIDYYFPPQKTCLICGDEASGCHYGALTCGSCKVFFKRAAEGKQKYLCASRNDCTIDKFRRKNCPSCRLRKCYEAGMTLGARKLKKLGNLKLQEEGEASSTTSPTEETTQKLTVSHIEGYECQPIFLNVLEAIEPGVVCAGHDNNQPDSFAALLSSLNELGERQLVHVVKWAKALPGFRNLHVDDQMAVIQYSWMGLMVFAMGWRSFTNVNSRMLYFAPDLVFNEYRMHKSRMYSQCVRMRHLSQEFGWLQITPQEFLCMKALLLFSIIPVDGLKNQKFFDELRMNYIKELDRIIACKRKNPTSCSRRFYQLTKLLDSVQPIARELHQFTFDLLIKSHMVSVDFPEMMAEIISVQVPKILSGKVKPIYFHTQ

A short description of assay [18]: qHTS assay to identify small molecule agonists or antagonists of the thyroid stimulating hormone receptor (TSHR) signaling pathway - wild type cell line counter screen (AID 1259384; calls by dose curve). The method, boiled down:
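Wild-type Hek293 cells, 800/well, 18 h at 37C, then compound with Ro20-1724 for 30 min RT. cAMP by HTRF (cAMP-d2/anti-cAMP cryptate), 1 h RT, fluorescence read. 15 concentrations, triplicates.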

Thyrotropin receptor (Homo sapiens), sequence (P16473 whole entry, looked up): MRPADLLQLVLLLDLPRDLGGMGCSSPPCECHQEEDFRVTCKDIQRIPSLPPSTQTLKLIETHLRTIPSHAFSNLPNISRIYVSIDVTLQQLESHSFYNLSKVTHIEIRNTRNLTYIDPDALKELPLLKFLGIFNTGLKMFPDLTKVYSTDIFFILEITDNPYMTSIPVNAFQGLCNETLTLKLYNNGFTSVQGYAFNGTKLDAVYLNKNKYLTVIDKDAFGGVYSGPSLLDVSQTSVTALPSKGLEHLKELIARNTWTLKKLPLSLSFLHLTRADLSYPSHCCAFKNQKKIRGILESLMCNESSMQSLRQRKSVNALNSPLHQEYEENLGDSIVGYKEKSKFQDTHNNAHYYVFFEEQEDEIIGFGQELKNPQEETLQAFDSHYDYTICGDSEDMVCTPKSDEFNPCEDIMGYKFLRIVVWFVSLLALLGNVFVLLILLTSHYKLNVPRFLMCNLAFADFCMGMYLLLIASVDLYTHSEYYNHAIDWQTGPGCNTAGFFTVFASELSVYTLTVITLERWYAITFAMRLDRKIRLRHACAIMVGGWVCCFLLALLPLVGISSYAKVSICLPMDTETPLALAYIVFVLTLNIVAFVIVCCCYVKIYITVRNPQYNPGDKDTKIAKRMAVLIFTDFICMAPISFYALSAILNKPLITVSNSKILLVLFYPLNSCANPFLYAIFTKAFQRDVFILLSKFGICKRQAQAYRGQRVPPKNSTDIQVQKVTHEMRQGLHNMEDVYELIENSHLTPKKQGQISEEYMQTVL
Estrogen receptor beta (Homo sapiens), sequence (Q92731 whole entry, looked up): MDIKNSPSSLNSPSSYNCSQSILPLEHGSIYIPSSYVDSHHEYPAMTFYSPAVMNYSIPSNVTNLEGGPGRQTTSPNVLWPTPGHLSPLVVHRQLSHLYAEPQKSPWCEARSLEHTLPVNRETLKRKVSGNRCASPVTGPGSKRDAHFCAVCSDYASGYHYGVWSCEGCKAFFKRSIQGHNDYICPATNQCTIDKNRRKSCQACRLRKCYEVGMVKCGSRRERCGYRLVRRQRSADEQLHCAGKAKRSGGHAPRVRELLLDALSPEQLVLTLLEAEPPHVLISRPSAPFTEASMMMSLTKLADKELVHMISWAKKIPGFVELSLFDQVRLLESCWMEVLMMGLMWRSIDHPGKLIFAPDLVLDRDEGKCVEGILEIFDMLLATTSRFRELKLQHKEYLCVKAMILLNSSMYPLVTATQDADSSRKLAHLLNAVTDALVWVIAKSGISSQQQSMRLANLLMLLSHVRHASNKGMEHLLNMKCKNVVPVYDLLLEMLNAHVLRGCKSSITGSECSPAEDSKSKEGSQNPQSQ

With `O=C1OC(=O)C2C1C1(Cl)C(Cl)=C(Cl)C2(Cl)C1(Cl)Cl` (centres undefined), the result in assay [1], in [4], in assay [6] and in assay [8] was inactive. For the same compound, the Potency result in [2], in [3], in assay [5], in assay [7], in assay [9] and in [10] was “inactive” each time. Also, the Potency entry in assay [11], in assay [12], in [13], in [14] and in [15] was “inactive” each time.

`c1cc[c]([Hg][c]2ccccc2)cc1`: the result in assay [1], in [4] and in assay [6] was inactive. Also, the Potency entry in assay [2], in [16], in assay [9], in assay [10], in assay [11] and in assay [17] was “inactive” in each case. Also, the Potency entry in assay [12], in assay [18], in assay [14] and in assay [15] was “inactive” in each case. The Potency in assay [3] was 2.43 µM (active); in assay [7] it was 0.545 µM (active).

In the case of `CN1CCC(N(Cc2ccccc2)c2ccccc2)CC1`, the result in [1], in assay [4] and in assay [6] was inactive. Also, the Potency result in assay [2], in assay [3], in assay [16], in assay [5], in assay [10] and in assay [18] was “inactive” each time. Besides, the Potency entry in [14] and in [15] was “inactive” in each case. The Potency is 18.8 µM (active) in [7] and 13.3 µM (active) in [11].

Consider `C=C(C)[C@@H]1CC=C(C=O)CC1`, for which the outcome in assay [1], in assay [4] and in assay [6] was inactive. The Potency entry in assay [2], in [3], in assay [16], in [5], in [7] and in assay [10] was “inactive” throughout. Besides, the Potency result in assay [11], in assay [12], in assay [13], in [18], in assay [14] and in assay [15] was “inactive” in each case.

For `CC(=O)CCc1ccc2c(c1)OCO2`, the outcome in [1], in [4] and in assay [6] was inactive. Moreover, the Potency result in [2], in assay [3], in assay [16], in assay [5], in assay [7] and in [10] was “inactive” each time. Moreover, the Potency result in assay [11], in assay [12], in [13], in assay [18], in assay [14] and in assay [15] was “inactive” in each case.

`OC(c1ccc(F)cc1)(c1cncnc1)c1ccccc1Cl` (centres undefined): the result in assay [1], in assay [4], in assay [6] and in [8] was inactive. In addition, the Potency result in assay [2], in [3], in assay [16], in [5], in assay [10] and in assay [11] was “inactive” each time. In addition, the Potency result in [12], in assay [13], in assay [18], in assay [14] and in assay [15] was “inactive” throughout.

Turning to `Nc1cnn(-c2ccccc2)c(=O)c1Cl`, the outcome in assay [1], in [4], in assay [6] and in assay [8] was inactive. In addition, the Potency entry in assay [2], in [16], in [5], in [7], in [9] and in [10] was “inactive” in each case. Further, the Potency result in assay [11], in assay [12], in assay [13], in assay [18], in assay [14] and in [15] was “inactive” each time.

Take `O=[N+]([O-])c1ccc2c3c(cccc13)CC2`: the outcome in assay [1], in [4], in assay [6] and in assay [8] was inactive. Further, the Potency result in assay [2], in [16], in [5], in [9], in [10] and in assay [11] was “inactive” each time. In addition, the Potency result in assay [12], in [18], in assay [14] and in [15] was “inactive” throughout. Besides, the Potency in assay [7] was 21.7 µM (active).
